In PubChem BioAssay (NCI):
Compounds without any hit were thinned out: in the full panel of roughly 79,000, 15% have a hit. The source made the active and inactive calls. No stated cut-off is given here; in the data, active means growth inhibition above about 70%; inactive means the rest.

Columns and labels:
[1] = NCI Yeast Anticancer Drug Screen. Data for the wt2 strain (AID 169);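 further: 0% = growth of vehicle-treated yeast cultures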; settings: S. cerevisiae wt2 strain growth inhibition, hits give high values
How it was run: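 Yeast cells were exposed to test compounds, and growth inhibition was measured relative to vehicle-treated controls.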

[2] = NCI Yeast Anticancer Drug Screen. Data for the mlh1 strain (AID 171);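 further: 0% = growth of vehicle-treated control cultures of the same strain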; settings: S. cerevisiae mlh1 strain growth inhibition, hits give high values
How it was run: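 Yeast carrying a defined genetic alteration in DNA damage repair or cell cycle control were exposed to test compounds. Growth inhibition was measured relative to vehicle-treated controls.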

[3] = NCI Yeast Anticancer Drug Screen. Data for the sgs1 strain (AID 173);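 further: 0% = growth of vehicle-only control cultures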; settings: S. cerevisiae sgs1 mutant, hits give high values
How it was run: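 Yeast mutant strains carrying defined defects in DNA damage repair or cell cycle control were exposed to test compounds. Growth inhibition was scored against vehicle-treated controls.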

[4] = NCI Yeast Anticancer Drug Screen. Data for the mlh1 rad18 strain (AID 175); settings: S. cerevisiae mlh1 rad18 strain growth inhibition, hits give high values
How it was run: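 Growth inhibition of the yeast strain was measured after compound exposure and expressed relative to vehicle-treated controls. The strain carries defined defects in DNA damage repair.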

[5] = NCI Yeast Anticancer Drug Screen. Data for the rad18 strain (AID 177); settings: S. cerevisiae rad18 mutant growth inhibition, hits give high values
How it was run: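 Yeast carrying a defined DNA damage repair alteration were exposed to compounds. Growth inhibition was expressed relative to vehicle-treated controls.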

[6] = NCI Yeast Anticancer Drug Screen. Data for the rad52 strain (AID 147);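 further: 0% = growth of vehicle-treated control cultures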; settings: S. cerevisiae rad52 mutant growth inhibition, hits give high values
How it was run: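 Yeast strain carrying a DNA damage repair alteration was exposed to test compounds. Growth inhibition was measured relative to vehicle-treated controls.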

[7] = NCI Yeast Anticancer Drug Screen. Data for the wt1 strain (AID 149);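 further: 0% = growth of vehicle-treated wt1 cultures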; settings: S. cerevisiae wt1 strain (SPY 50644) growth inhibition, hits give high values
How it was run: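 Measured: growth of wt1 yeast under compound versus vehicle treatment, reported as inhibition.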

[8] = NCI Yeast Anticancer Drug Screen. Data for the rad50EPP+ strain (AID 151);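 further: 0% = growth of vehicle-treated control cultures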; settings: S. cerevisiae rad50 mutant strain, hits give high values
How it was run: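 Yeast strain carrying rad50 alteration (rad50EPP+) exposed to compounds; growth inhibition measured relative to vehicle-treated controls.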

[9] = NCI Yeast Anticancer Drug Screen. Data for the mgt1 strain (AID 153); settings: S. cerevisiae mgt1 mutant growth inhibition, hits give high values
How it was run: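 Yeast mgt1 strain (DNA repair/cell-cycle alteration panel) exposed to compounds; growth inhibition measured relative to vehicle-treated controls.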

[10] = NCI Yeast Anticancer Drug Screen. Data for the rad50 strain (AID 155);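 further: 0% = growth of vehicle-only cultures of the same strain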; settings: S. cerevisiae rad50 strain growth inhibition, hits give high values
How it was run: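 Growth of the mutant yeast was measured after compound exposure and referenced to vehicle-treated cultures.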

[11] = NCI Yeast Anticancer Drug Screen. Data for the mec2-1 strain (AID 157); settings: S. cerevisiae mec2-1 strain, hits give high values
How it was run: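 mec2-1 yeast strain, carrying an alteration in DNA damage repair or cell cycle control, was exposed to compounds; growth inhibition was measured relative to vehicle-treated controls.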

[12] = NCI Yeast Anticancer Drug Screen. Data for the rad14 strain (AID 159);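 further: 0% = growth of vehicle-treated control cultures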; settings: S. cerevisiae rad14 strain growth inhibition, hits give high values
How it was run: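 Here, inhibition of yeast growth was measured after compound exposure, using a strain with a genetic defect in DNA damage repair and vehicle-treated cultures as the reference.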

[13] = NCI Yeast Anticancer Drug Screen. Data for the sgs1 mgt1 strain (AID 161);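 further: 0% = growth of cultures given vehicle only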; settings: S. cerevisiae sgs1 mgt1 strain, hits give high values
How it was run: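 Percent growth inhibition was derived by comparing compound-exposed mutant yeast with vehicle-exposed cultures. The strain carries alterations in DNA damage repair.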

[14] = NCI Yeast Anticancer Drug Screen. Data for the CLN2oe strain (AID 163);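 further: 0% = growth of vehicle-only control cultures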; settings: S. cerevisiae CLN2oe strain, hits give high values
How it was run: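 Yeast cells carrying a defined cell-cycle control alteration were exposed to test compounds. Growth inhibition was scored against vehicle-treated control cultures.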

[15] = NCI Yeast Anticancer Drug Screen. Data for the cln2 rad14 strain (AID 165);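 further: 0% = growth equal to vehicle treated cultures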; settings: S. cerevisiae cln2 rad14 strain, hits give high values
How it was run: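 Yeast carrying cln2 and rad14 alterations (cell cycle control and DNA damage repair) were exposed to compounds. Growth inhibition was measured against vehicle-treated controls.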

[16] = NCI Yeast Anticancer Drug Screen. Data for the bub3 strain (AID 167); settings: S. cerevisiae bub3 mutant strain, hits give high values
How it was run: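 Whole-cell yeast assay. The mutant strain was incubated with compounds, and growth inhibition was determined by comparison with vehicle-treated cells.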

[17] = at 5.0 µM (retest, dose inferred, filed as 0.5)
[18] = at 50.0 µM (retest, dose inferred, filed as 5.0)

Measured: growth inhibition

COc1cc(O)c2c(c1O)C(=O)c1cc(C)ncc1C2=O
inactive: [1]; at 1.2 µM 39% | [1]; at 3.7 µM 60% | [2]; at 1.2 µM 7% | [2]; at 3.7 µM 21% | [2]; at 11.0 µM 41% | [2]; at 33.0 µM 54% | [3]; at 1.2 µM 12% | [3]; at 3.7 µM 29% | [4]; [17] 17% | [4]; at 50.0 µM 64.8% | [5]; at 1.2 µM 4% | [5]; at 3.7 µM 21% | [5]; at 11.0 µM 28% | [5]; at 33.0 µM 40% | [5]; at 100.0 µM 60%
active: [1]; at 11.0 µM 83% | [1]; at 33.0 µM 91% | [1]; at 100.0 µM 95% | [2]; at 100.0 µM 87% | [3]; at 11.0 µM 77% | [3]; at 33.0 µM 88% | [3]; at 100.0 µM 84% | [4]; [18] 83%

c1ccc2c(c1)sc1c3cnccc3ccc21
inactive: [6]; at 1.2 µM 11% | [6]; at 3.7 µM 41% | [6]; at 11.0 µM 62% | [7]; at 1.2 µM -1% | [7]; at 3.7 µM 14% | [7]; at 11.0 µM 23% | [7]; at 33.0 µM 22% | [7]; at 100.0 µM 23% | [8]; at 1.2 µM 36% | [8]; at 3.7 µM 46% | [8]; at 11.0 µM 55% | [8]; at 100.0 µM 65% | [9]; at 1.2 µM 1% | [9]; at 3.7 µM -1% | [9]; at 11.0 µM 0% | [9]; at 33.0 µM -3% | [9]; at 100.0 µM 3% | [10]; at 1.2 µM 12% | [10]; at 3.7 µM 36% | [10]; [17] 35% | [10]; at 11.0 µM 64% | [11]; at 1.2 µM 4% | [11]; at 3.7 µM 2% | [11]; [17] -34% | [11]; at 11.0 µM 3% | [11]; at 33.0 µM 8% | [11]; [18] -20% | [11]; at 50.0 µM 47.4% | [11]; at 100.0 µM 12% | [12]; at 1.2 µM 4% | [12]; at 3.7 µM 15% | [12]; at 11.0 µM 37% | [12]; at 33.0 µM 32% | [12]; at 100.0 µM 29% | [13]; [17] -55% | [13]; [18] -34% | [13]; at 50.0 µM 23.6% | [14]; at 1.2 µM 4% | [14]; at 3.7 µM 8% | [14]; at 11.0 µM 1% | [14]; at 33.0 µM 5% | [14]; at 100.0 µM 8% | [15]; [17] -39% | [15]; [18] -26% | [15]; at 50.0 µM 33% | [16]; at 1.2 µM 13% | [16]; at 3.7 µM 15% | [16]; [17] -35% | [16]; at 11.0 µM 24% | [16]; at 33.0 µM 34% | [16]; [18] -8% | [16]; at 50.0 µM 44.9% | [16]; at 100.0 µM 39% | [1]; at 1.2 µM 8% | [1]; at 3.7 µM 14% | [1]; at 11.0 µM 25% | [1]; at 33.0 µM 36% | [1]; at 100.0 µM 32% | [2]; at 1.2 µM -9% | [2]; at 3.7 µM -1% | [2]; at 11.0 µM 2% | [2]; at 33.0 µM 10% | [2]; at 100.0 µM 9% | [3]; at 1.2 µM -8% | [3]; at 3.7 µM -10% | [3]; at 11.0 µM 3% | [3]; at 33.0 µM 9% | [3]; at 100.0 µM 8% | [4]; [17] -171% | [4]; [18] -49% | [4]; at 50.0 µM 45.5% | [5]; at 1.2 µM -8% | [5]; at 3.7 µM 1% | [5]; at 11.0 µM -1% | [5]; at 33.0 µM -2% | [5]; at 100.0 µM 13%
active: [6]; at 33.0 µM 84% | [6]; at 100.0 µM 86% | [8]; at 33.0 µM 73% | [10]; at 33.0 µM 74% | [10]; [18] 74% | [10]; at 50.0 µM 94.3% | [10]; at 100.0 µM 73%

CCC(C)NC1=NCC(C)S1 (centres undefined)
active: [16]; [18] 98%
inactive: [6]; at 1.2 µM -9% | [6]; at 3.7 µM -12% | [6]; at 11.0 µM -12% | [6]; at 33.0 µM -29% | [6]; at 100.0 µM -17% | [7]; at 1.2 µM -22% | [7]; at 3.7 µM -14% | [7]; at 11.0 µM -24% | [7]; at 33.0 µM -34% | [7]; at 100.0 µM -28% | [8]; at 1.2 µM -40% | [8]; at 3.7 µM -38% | [8]; at 11.0 µM -27% | [8]; at 33.0 µM -37% | [8]; at 100.0 µM -75% | [9]; at 1.2 µM -18% | [9]; at 3.7 µM -15% | [9]; at 11.0 µM -13% | [9]; at 33.0 µM -19% | [9]; at 100.0 µM -25% | [10]; at 1.2 µM -29% | [10]; at 3.7 µM -20% | [10]; [17] 44% | [10]; at 11.0 µM -32% | [10]; at 33.0 µM -34% | [10]; [18] 41% | [10]; at 50.0 µM 64.1% | [10]; at 100.0 µM -33% | [11]; at 1.2 µM -40% | [11]; at 3.7 µM -48% | [11]; [17] 42% | [11]; at 11.0 µM -63% | [11]; at 33.0 µM -51% | [11]; [18] 36% | [11]; at 50.0 µM 28.9% | [11]; at 100.0 µM -39% | [12]; at 1.2 µM -17% | [12]; at 3.7 µM -15% | [12]; at 11.0 µM -22% | [12]; at 33.0 µM -21% | [12]; at 100.0 µM -25% | [13]; [17] -9% | [13]; [18] 30% | [13]; at 50.0 µM 58.2% | [14]; at 1.2 µM -5% | [14]; at 3.7 µM 1% | [14]; at 11.0 µM -9% | [14]; at 33.0 µM 0% | [14]; at 100.0 µM -8% | [15]; [17] 44% | [15]; [18] 49% | [15]; at 50.0 µM 65.7% | [16]; at 1.2 µM -6% | [16]; at 3.7 µM -9% | [16]; [17] 19% | [16]; at 11.0 µM -8% | [16]; at 33.0 µM -16% | [16]; at 50.0 µM 57.7% | [16]; at 100.0 µM -17% | [1]; at 1.2 µM -20% | [1]; at 3.7 µM -21% | [1]; at 11.0 µM -28% | [1]; at 33.0 µM -26% | [1]; at 100.0 µM -22% | [2]; at 1.2 µM -27% | [2]; at 3.7 µM -27% | [2]; at 11.0 µM -22% | [2]; at 33.0 µM -36% | [2]; at 100.0 µM -42% | [3]; at 1.2 µM -26% | [3]; at 3.7 µM -21% | [3]; at 11.0 µM -16% | [3]; at 33.0 µM -38% | [3]; at 100.0 µM -29% | [4]; [17] 47% | [4]; [18] 27% | [4]; at 50.0 µM 62.6% | [5]; at 1.2 µM -12% | [5]; at 3.7 µM 0% | [5]; at 11.0 µM -6% | [5]; at 33.0 µM -26% | [5]; at 100.0 µM -32%
